Measurements taken from PubChem BioAssay (Tox21).
The source made the active and inactive calls. Calls follow the shape of the dose curve; as a rule, active = well fitted curve in the direction sought with a large enough effect in the repeat runs; inconclusive = weak or mixed curves; inactive = flat fitted curve, though single readings scatter.

Assay: qHTS assay to test for compound auto fluorescence at 460 nm (blue) in HepG2 cells (AID 720687)
Conditions: autofluorescence 405/460 nm, 1 h; series mostly up to 91.3 µM
Text: U.S. Tox21 Program National Center for Advancing Translational Sciences [NCATS] NIH Chemical Genomics Center [NCGC] U.S. Environmental Protection Agency [EPA] National Institutes of Environmental Health Sciences [NIEHS] National Toxicology Program [NTP] U.S. Food and Drug Administration [FDA] Tox21 Assay Overview: Compound auto fluorescence often interferes with screening of the compound library against various biological targets and signaling pathways. Some of these compounds may have fluorophoric properties. Such properties may interfere with the assay outputs resulting in false positives and/or negatives. To decrease such complications and ensure the compound activities are relevant in terms of biological response, the Tox21 10K compound library was screened for auto fluorescence. From the fluorophores used as reporter signals in our screening assays, the auto fluorescence equivalencies of compounds against three fluorophores have been evaluated: Triamterene, Fluorescein and Rose Bengal sodium for blue, green and red fluorescence, respectively. The fluorescence intensities were measured using Excitation/Emission wavelengths at 405/460nm, 485/535nm and 540/590nm for blue, green and red labels, respectively. This assay includes the blue fluorescence data.
Tox21 Assay Protocol Summary: 2,000 HepG2 cells in 5 uL of culture medium (MEM containing 10% FBS) per well were dispensed into black wall/clear bottom 1536-well plates using a Multidrop Combi Dispenser (ThermoFisher Scientific, Waltham, MA). The assay plates were incubated overnight at 37 C to allow cell attachment to the well bottom, followed by the transfer of 23 nL compound or DMSO vehicle by a pintool work station (Kalypsys , San Diego, CA). After the assay plates were incubated for 1 hr at 37 C and 5% CO2, fluorescence intensities in the assay plates were measured by an Envision (PerkinElmer, Shelton, CT) plate reader using three labels for measuring blue, green and red fluorescence at […] 460, 535 and 590 nm respectively.

Row | Structure (SMILES) | outcome
1 | c1cc[c]([Hg][c]2ccccc2)cc1 | inactive
2 | CC(Cl)(Cl)[N+](=O)[O-] | inactive
3 | COC(=O)C(c1ccccc1)C1CCCCN1 (stereo not given) | inactive
4 | CCCCCCBr | inactive
5 | COC(=O)c1c(C(F)F)nc(C(F)(F)F)c(C2=NCCS2)c1CC(C)C | inactive
6 | c1coc(-c2nc3ccccc3[nH]2)c1 | inactive
7 | CCCCCCI | inactive
8 | CC(=O)[C@H]1CC[C@H]2[C@@H]3CC[C@H]4C[C@H](O)CC[C@]4(C)[C@H]3C(=O)C[C@]12C | inactive
9 | COC(=O)C1=CCCN(C)C1 | inactive
10 | O=C1OC(=O)C2C1C1(Cl)C(Cl)=C(Cl)C2(Cl)C1(Cl)Cl (stereo not given) | inactive
11 | CC1=NNC(=O)N(/N=C/c2cccnc2)C1 | inactive
12 | N#CC(CCc1ccc(Cl)cc1)(Cn1cncn1)c1ccccc1 (stereo not given) | inactive
13 | [Cl][Sn]([Cl])([Cl])[Cl] | inactive
14 | C=C(C)CN(CC)c1c([N+](=O)[O-])cc(C(F)(F)F)cc1[N+](=O)[O-] | inactive
15 | CNC(=O)N(C)c1nc2ccccc2s1 | inactive
16 | CC(C)CC#N | inactive
17 | Fc1ccc(C2(Cn3cncn3)OC2c2ccccc2Cl)cc1 (stereo not given) | inactive
18 | NC(=S)C(N)=S | inactive
19 | O=C(N[C@H]1CN2CCC1CC2)c1cc2ccoc2cn1 | inactive
20 | CNC(=O)Oc1ccc(N(C)C)c(C)c1 | inactive

Row | Structure (SMILES) | outcome
21 | CC(=O)Nc1cc([As](=O)(O)O)ccc1O | inactive
22 | Cc1ccccc1CO[C@@H]1C[C@@]2(C(C)C)CC[C@]1(C)O2 | inactive
23 | CCS(=O)(=O)C(C)(C)S(=O)(=O)CC | inactive
24 | COc1cccc2c1cc([N+](=O)[O-])c1c(C(=O)O)cc3c(c12)OCO3 | inactive
25 | Cc1ncsc1CCCl | inactive
26 | C=C(C)[C@@H]1CC=C(C=O)CC1 | inactive
27 | O=C(Cc1ccccc1)OCc1ccccc1 | inactive
28 | C=CCC1=C(C)[C@@H](OC(=O)[C@@H]2[C@@H](C=C(C)C)C2(C)C)CC1=O | inactive
29 | CCOP(=S)(OCC)Oc1nc(Cl)n(C(C)C)n1 | inactive
30 | C[C@]12CC[C@H]3[C@@H](CC=C4C[C@@H](O)CC[C@@]43C)[C@@H]1CC[C@@H]2O | inactive
31 | CCCCP(CCCC)CCCC | inactive
32 | COC(=O)c1ccccc1S(=O)(=O)NC(=O)Nc1nc(C)cc(C)n1 | inactive
33 | N#Cc1ccncc1 | inactive
34 | CC1(C)C(=O)NC(=O)NC1=O | inactive
35 | CNC(=O)O/N=C(\C)SC | inactive
36 | CC1CCC(=O)O1 (stereo not given) | inactive
37 | ClC(Br)Br | inactive
38 | CCCSP(=O)(OCC)Oc1ccc(Br)cc1Cl (stereo not given) | inactive
39 | CCN(CC)C(=O)[C@@H]1C=C2c3cccc4[nH]cc(c34)C[C@H]2N(C)C1 | inactive
40 | CCCCOP(=O)(O)OCCCC | inactive
